Source: PubChem
FLuc inh-1 – inhibitors of firefly (Photinus pyralis) luciferase. purified P. pyralis luciferase, luminescence, biochemical. 76,000 tested, 2.5% active. P08659. Potency, µM (series often up to 115 µM), hits mostly inhibitors. AID 1347043; also: nearly all actives have a fitted effect of over 65% in size
Target sequence (P08659 whole entry, looked up): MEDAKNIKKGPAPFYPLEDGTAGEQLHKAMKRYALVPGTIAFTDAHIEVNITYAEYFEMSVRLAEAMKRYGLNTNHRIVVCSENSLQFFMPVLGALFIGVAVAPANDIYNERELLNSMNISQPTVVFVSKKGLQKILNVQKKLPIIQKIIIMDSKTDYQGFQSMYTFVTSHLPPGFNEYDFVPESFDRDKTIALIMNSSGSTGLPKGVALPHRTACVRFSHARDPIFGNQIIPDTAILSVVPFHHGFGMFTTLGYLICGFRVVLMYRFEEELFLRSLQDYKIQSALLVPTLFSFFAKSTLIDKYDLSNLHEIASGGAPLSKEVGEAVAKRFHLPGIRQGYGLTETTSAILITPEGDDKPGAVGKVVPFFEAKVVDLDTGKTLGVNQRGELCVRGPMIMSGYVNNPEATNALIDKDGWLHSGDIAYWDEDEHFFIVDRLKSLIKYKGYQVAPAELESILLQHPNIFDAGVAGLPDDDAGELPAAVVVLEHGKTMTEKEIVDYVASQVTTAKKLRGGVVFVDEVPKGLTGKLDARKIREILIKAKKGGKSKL
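FLuc 10nM, D-luciferin 10uM, ATP 10uM, Mg acetate 10mM, Tris acetate pH 7.5, Tween/BSA; cpd qHTS; enzyme added last; CCD luminescence.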
3T3 cytotox – kills NIH 3T3 cells | NIH 3T3 viability, CellTiter-Glo ATP luminescence, 48-72 h | Potency, µM (titrated, usually from 96.7 µM), most hits filed as inhibitors | 94,000 tested, 4.3% active; also: nearly all actives have a fitted effect of over 55% in size
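NIH 3T3 cells at 400 cells/well received 23 nL of compound by pintool and were incubated 48 or 72 h at 37 °C. Viability was read as ATP-coupled CellTiter-Glo luminescence.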
NPR1 antag – blocks ANP-stimulated signaling of human Npr1 receptor; Potency, µM (titrated, usually from 46.3 µM), actives largely listed as inhibitors; 76,000 tested, 1.6% active; HEK293 hNpr1 GloSensor cGMP, ANP-stimulated luminescence; P16066; calls by dose curve; also: nearly all actives have a fitted effect of over 60% in size
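HEK293 cells stably expressing human Npr1 and cGMP GloSensor pGS-40F, loaded 2 h with 2% GloSensor reagent, given compound 30 min at room temperature. Luminescence read before and 20 min after 0.1 nM hNppA.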
HEK293 tox – cytotoxic compounds in HEK 293 cells; AID 1345083; Potency, µM (highest dose often 115 µM), hits mostly inhibitors; 94,000 tested, 6.6% active; HEK 293 viability, ATP luminescence (CellTiter-Glo), 48-72 h; also: nearly all actives have a fitted effect of over 60% in size
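CellTiter-Glo luminescence (cellular ATP) was read after 48 or 72 hr of compound exposure at 37 degree Celsius. Cells were HEK 293 plated at 250 cells/well.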
FLuc SDR no ATP – firefly luciferase binding stabilization, ATP absent. shares compounds with FLuc inh-1. Purified FLuc-C-HiBiT, Nano-Glo HiBiT luminescence, no ATP. Potency, µM (highest dose often 32.7 µM), hits mostly activators. 1,300 tested, 7.8% active. AID 1963318; also: nearly all actives have a fitted effect of over 55% in size
FLuc SDR ATP – binders stabilizing firefly luciferase, plus ATP. shares compounds with FLuc inh-1. purified FLuc-C-HiBiT + ATP, HiBiT complementation luminescence. Potency, µM (series often up to 32.7 µM), most hits filed as activators. 1,300 tested, 8.7% active. AID 1963319;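 also: signal reports ligand binding via conformational change of the enzyme rather than luciferase catalysis; nearly all actives have a fitted effect of over 55% in size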
FLuc inh-2 – blocks firefly luciferase enzymatic activity; purified FLuc-C-HiBiT enzyme, luciferin luminescence; Potency, µM (series often up to 32.7 µM), actives largely listed as inhibitors; AID 1963320; 1,300 tested, 42% active; shares compounds with FLuc inh-1; also: nearly all actives have a fitted effect of over 70% in size
A number is an active result; - = inactive; ? = inconclusive; . = not tested or not shown. An excerpt weighted towards active compounds, which were near 11% of everything screened. Unless noted, calls follow the shape of the dose curve; as a rule, active = well fitted curve in the direction sought with a large enough effect; inconclusive = small, poorly fitted or top-dose-only effect, or another doubt; inactive = no such curve, though single readings can be large; an effect the other way counts as inactive or inconclusive.

SMILES | FLuc inh-1 | 3T3 cytotox | NPR1 antag | HEK293 tox | FLuc SDR no ATP | FLuc SDR ATP | FLuc inh-2
O=S(=O)(c1cccc(Cl)c1)n1c(/C=C/c2ccccc2Cl)nc2ccccc21 | . | . | . | . | 1.6µM | ? | 0.18µM
COc1ccc(-c2cc(N3CCCC(NC(=O)c4ccc(OC)cc4OC)C3)n[nH]2)cc1 (centres undefined) | 13µM | ? | - | 45µM | - | - | ?
CC(=O)N1CC[C@H](c2nnc(-c3cccnc3)o2)C1 | - | - | - | - | . | . | .
COc1cccc(CN2CCc3nc(C(=O)Nc4nc(C)cs4)oc3CC2)c1 | 7.1µM | ? | - | ? | ? | - | ?
Cc1ccc(C)c(NC(=O)CN2C(=O)NC(c3ccc(Cl)cc3)C3=C2COC3=O)c1 (centres undefined) | - | ? | - | ? | . | . | .
O=C(C1CCCC1)N1C[C@@H](COc2ccncc2)[C@H](c2ccccn2)C1 | - | ? | - | - | . | . | .
COc1ccccc1-c1cc(C(=O)NCc2ccccc2F)c2cnn(C)c2n1 | . | - | . | - | . | . | .
CCOc1ccc(-c2cc(CCCC(=O)NCCc3ccc(OC)c(OC)c3)no2)cc1 | . | . | . | . | - | ? | ?
COc1ccc2[nH]c3c(c2c1)CCNC31CCN(C(=O)CN2CCCC2=O)CC1 | - | - | - | - | . | . | .
Cc1cc(NCCc2cnccn2)nc(-c2ccccc2O)n1 | 10µM | ? | - | ? | - | - | -
COc1ccc(C(=O)Nc2noc3ccccc23)cc1 | . | . | . | . | 9.89µM | 3.13µM | 0.881µM
COc1ccc(-c2cc(N3CCCC(NC(=O)c4cc(OC)c(OC)c(OC)c4)C3)n[nH]2)cc1 (centres undefined) | 6.3µM | ? | - | ? | - | - | 5.6µM
Cc1c(-c2ccccc2F)[nH]c2ccc(CNC(=O)CCc3cc(=O)[nH]o3)cc12 | 2.82µM | ? | - | - | - | - | 9.89µM
O=C(NC1C[C@H]2CC[C@@H](C1)N2C(=O)c1ccoc1)c1ccncc1 (some centres undefined) | - | - | - | - | . | . | .
Cc1ccc(/C=C/c2nc3ccccc3n2S(=O)(=O)c2ccc(Br)cc2)cc1 | . | . | . | . | 1.8µM | ? | 0.62µM
Cc1ccc(-c2cccc(COc3cnc4c(ccn4CC(=O)O)c3)c2)cc1 | 7.94µM | - | - | ? | - | - | ?
CC(NC(=O)C1CCN(C(=O)c2ncn3c2COC(c2ccc(F)cc2)C3)CC1)c1ccccc1 (centres undefined) | ? | - | - | ? | . | . | .
COC[C@@H]1CN(C(=O)Cc2cc(C)no2)C[C@H]1c1ccncc1 | - | - | - | - | . | . | .
CCCCN(C)S(=O)(=O)c1ccc(C(=O)Nc2ccc(-c3nc4ccc(C)cc4s3)cc2)cc1 | . | . | . | . | - | - | -
Cc1ccc2nc(-c3ccc(NC(=O)COc4ccccc4)cc3)sc2c1 | . | . | . | . | - | - | 6.24µM
COCC(=O)N1CCCN(C(=O)CSc2ccncc2)CC1 | - | - | - | - | . | . | .
Cc1c(-c2ccccc2F)[nH]c2ccc(CNC(=O)CC3CCC(=O)N3)cc12 (centres undefined) | 10µM | - | - | 35.5µM | ? | - | 9.89µM
Cn1ccnc1C(O)c1cc2n(n1)CCN(c1ncnc3nc[nH]c13)C2 (centres undefined) | - | - | - | - | - | - | -
Cc1ccc(CN2C(=O)NC3(CCCN(C(=O)c4ccc(F)c(Cl)c4)C3)C2=O)cc1 (centres undefined) | - | ? | - | ? | . | . | .
Cc1nc2cc(S(=O)(=O)N3CCOCC3)ccc2n1CCNC(=O)C1(C)CC1 | - | - | - | - | . | . | .
SMILES | FLuc inh-1 | 3T3 cytotox | NPR1 antag | HEK293 tox | FLuc SDR no ATP | FLuc SDR ATP | FLuc inh-2
CC(C)CCNC(=O)c1ccc2c(c1)nc1n2CCCCC1 | . | . | . | . | ? | ? | 9.89µM
CNC(=O)[C@@H]1CN(C(=O)c2cc(C)on2)C[C@H]1COC | - | - | - | - | . | . | .
O=C(O)c1ccc(-c2noc(-c3ccc(F)cc3)n2)cc1 | . | . | . | . | ? | 0.56µM | 0.44µM
O=C(NCCc1ccccc1Cl)c1ccc2c(c1)nc1n2CCCCC1 | . | . | . | . | 3.94µM | ? | 1.11µM
Fc1ccc(C2Cn3nnc(-c4nc(-c5cccc(C(F)(F)F)c5)no4)c3CO2)cc1 (centres undefined) | - | - | - | - | . | . | .
COc1ccc(Cl)cc1NC(=O)c1cc(-c2ccc[nH]2)n[nH]1 | ? | ? | - | ? | . | . | .
CN(C)c1ccc(CN2CCCC3(CC(c4cccc(C(F)(F)F)c4)=NO3)C2)cc1 (centres undefined) | - | ? | - | ? | . | . | .
CCCCCc1nn2cc(-c3ccccc3)nc2s1 | . | . | . | . | ? | ? | 0.62µM
